The values below come from PubChem BioAssay AID2156 (Johns Hopkins Ion Channel Center, 2009).

Screen size: about 310,000 compounds; about 3,400 (1.1%) were called active. For the sample, actives were picked, then their nearest neighbours and some compounds at random. A number with no mark means an inactive call.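 The calls were made as follows: active = fluorescence ratio B-score at most minus 3 library SDs, with starting brightness B-score within 2 library SDs (cut at about -5.5 in these data); inactive = the rest, inconclusive results apart.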

Potassium voltage-gated channel subfamily KQT member 2 (Rattus norvegicus), sequence (O88943 whole entry, looked up): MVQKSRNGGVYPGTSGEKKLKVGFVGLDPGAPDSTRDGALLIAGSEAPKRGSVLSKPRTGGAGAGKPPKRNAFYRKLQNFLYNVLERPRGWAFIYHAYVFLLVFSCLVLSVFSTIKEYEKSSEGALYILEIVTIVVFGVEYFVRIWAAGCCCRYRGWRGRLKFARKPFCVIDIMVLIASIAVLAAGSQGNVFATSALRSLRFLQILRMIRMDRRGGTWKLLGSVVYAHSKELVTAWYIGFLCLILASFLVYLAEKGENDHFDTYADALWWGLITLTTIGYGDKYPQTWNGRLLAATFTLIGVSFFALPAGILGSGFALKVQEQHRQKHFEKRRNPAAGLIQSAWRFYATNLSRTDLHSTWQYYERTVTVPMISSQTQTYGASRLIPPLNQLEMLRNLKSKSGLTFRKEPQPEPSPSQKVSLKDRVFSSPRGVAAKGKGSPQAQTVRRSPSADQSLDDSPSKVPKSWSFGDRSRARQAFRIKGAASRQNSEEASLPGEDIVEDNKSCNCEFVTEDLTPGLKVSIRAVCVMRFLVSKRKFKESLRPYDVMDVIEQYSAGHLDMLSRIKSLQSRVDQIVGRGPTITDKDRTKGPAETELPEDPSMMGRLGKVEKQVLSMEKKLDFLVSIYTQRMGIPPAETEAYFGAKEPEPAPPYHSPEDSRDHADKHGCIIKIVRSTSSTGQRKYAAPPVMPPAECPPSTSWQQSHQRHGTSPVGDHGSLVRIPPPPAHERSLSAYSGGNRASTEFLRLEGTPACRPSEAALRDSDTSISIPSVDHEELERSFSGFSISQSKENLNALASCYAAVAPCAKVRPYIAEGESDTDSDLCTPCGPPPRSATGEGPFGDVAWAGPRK

This assay concerns the target Potassium voltage-gated channel subfamily KQT member 2 (Rattus norvegicus) (UniProt O88943). Briefly: rat KCNQ2 potassium channel inhibitors, primary screen, cell-based, CHO-K1, FluxOR thallium flux, B-score (AID 2156). The following applies: 20 min, at 10 µM; active compounds read low.
`CCOc1cc(N2CCOCC2)c(OCC)cc1NC(=O)COc1cccc(Cl)c1`: the B-score entry was “inactive”. Then `O=C(O)c1ccccc1C(=O)Nc1ccccc1[N+](=O)[O-]`, with -1; and `CC12CCC(C(=O)N3CCN(c4ncccn4)CC3)(c3nc4ccccc4nc31)C2(C)C` (centres undefined), with -6.6 (active).

With `COc1ccccc1NS(=O)(=O)c1ccc(C(=O)N2CCN(c3ccccc3O)CC2)cc1`, the B-score entry was “inactive”. The figure for `O=C1c2oc3ccccc3c(=O)c2C(c2cccc(O)c2)N1c1ccccn1` (centres undefined) is -0.06; for `CCOC(=O)c1c(NC(=S)NC)sc2c1CCCC2` it is “inactive”.

`Cc1ccc(C2=Nc3c(ccc4ccccc34)C(c3ccncc3)=NN2)cc1`: the B-score was -7.02 (active). On to `Cc1ccc(CNS(=O)(=O)CCNC(=O)c2ccccc2)cc1`, for which the B-score result is “inactive”. Then `CCN(CC)c1ccc(S(=O)(=O)N2CCCCC2)cc1NC(=O)C1=COCCO1`, with -0.93; and `O=C(Nc1ccon1)c1sc2ccccc2c1Cl`, with -0.39; and `CCOc1ccc(CN(Cc2ccco2)C(c2cccs2)c2nnnn2C(C)(C)C)cc1` (centres undefined), with -6.35 (active). As for `Cc1cc(C(=O)NNC(=O)c2cccc(S(=O)(=O)N3CCOCC3)c2)c2ccccc2n1`, the B-score was -0.22.

For the molecule `CC1(c2ccccc2)CC(C)(C)N(C(=O)c2cc([N+](=O)[O-])cc([N+](=O)[O-])c2)c2ccccc21` (centres undefined), the B-score was -1.63. Then `CCOC(=O)CSc1nc2c(sc(=S)n2CCc2ccccc2)c(=O)n1Cc1ccco1`, with -5.6 (active); and `COc1ccc(OC(C)C(=O)NCCc2nc3ccccc3[nH]2)cc1` (centres undefined), with “inactive”; and `CN(Cc1c(F)cccc1Cl)C(=O)CNC(=O)c1ccc2c(c1)OCO2`, with -1.89. Take `CCOc1ccc(C(CC(=O)O)NC(=O)COc2ccccc2)cc1` (centres undefined): the B-score was -5.97 (active). Take `Cc1ccc(S(=O)(=O)N2CCN(C(=O)c3ccccc3-c3nc4ccccc4s3)CC2)c(C)c1`: the B-score was -0.72.

With `COc1ccccc1NC(=O)CSc1nnc(-c2ccoc2C)n1CCc1ccccc1`, the B-score is -8.21 (active). Take `O=C(Cc1ccc(S(=O)(=O)N2CCOCC2)s1)N1CCN(c2ccc(C(F)(F)F)cc2[N+](=O)[O-])CC1`: the B-score result is “inactive”.

On to `CC(C)CN(C(=O)COC(=O)c1ccc2ccccc2c1)c1c(N)n(Cc2ccccc2)c(=O)[nH]c1=O`, for which the B-score result is “inactive”. Then `COc1ccc(NS(=O)(=O)c2ccc(C)c(C(=O)N(C)Cc3ccc(OC)cc3OC)c2)cc1`, with “inactive”; and `COc1ccc(COC(=O)NC(C(=O)O)c2ccccc2)cc1` (centres undefined), with “inactive”; and `O=C(OCC1OC(Oc2ccc(O)cc2)C(O)C(O)C1O)c1ccccc1` (centres undefined), with -0.52. The entry for `CC1C(=O)N2CCCc3cc(S(=O)(=O)NCc4ccc(F)cc4)cc1c32` (centres undefined) is “inactive”.

For `COc1ccc(C)cc1NC(=O)Nc1ccccc1SC`, the B-score entry was “inactive”. `CC(=O)c1c(C)[nH]c(C(=O)N2CCN(S(=O)(=O)c3ccc(F)c(F)c3)CC2)c1C`: the B-score entry was “inactive”. Then `Cc1cc(C)cc(NC(=O)COc2coc(CN3CCN(c4ccccc4)CC3)cc2=O)c1`, with “inactive”; and `O=C(NCc1ccccc1)C1=C[C@@H](c2ccc(C(F)(F)F)cc2)C[C@@H](OCc2ccc(CO)cc2)O1`, with -7.51 (active). Then `O=C(Nc1nc(-c2ccco2)c(-c2ccco2)s1)c1ccco1`, with -3.35. The figure for `O=C(c1cc2ccccc2o1)N1CCN(c2cccc(C(F)(F)F)c2)CC1` is -0.25; for `COc1ccc(Cl)cc1NC(=O)CCN1CCOCC1` it is -1.02. On to `C=CCn1c(SCc2csc(C)n2)nc2scc(-c3ccc(C)o3)c2c1=O`, for which the B-score is -5.75 (active).

For the molecule `Fc1ccccc1C(c1nnnn1Cc1ccc2c(c1)OCO2)N1CCN(Cc2ccccc2)CC1` (centres undefined), the B-score was -1.43. For `CN(/N=C/c1ccccc1)C(=S)c1ccccc1`, the B-score entry was “inactive”. Then `Cc1ccc(C(=O)C(C)OC(=O)Cc2n[nH]c(=O)c3ccccc23)cc1C` (centres undefined), with “inactive”; and `O=S(=O)(Nc1cccc(-c2ccc(N3CCOCC3)nn2)c1)c1ccc(Cl)c(Cl)c1`, with “inactive”.

With `COc1cc(C(O)c2nc3ccccc3n2C)cc(OC)c1OC` (centres undefined), the B-score was -0.53. The figure for `O=C(Nc1cccc(Cl)c1N1CCOCC1)c1ccc2c(c1)OCCO2` is -6.48 (active); for `CCCCCCOc1ccc(OC(=O)c2cccnc2)cc1` it is “inactive”.

With `CCOc1ccccc1-c1cc(C(=O)N2CCOCC2)c2ccccc2n1`, the B-score result was “inactive”.

Take `COc1ccc(C)cc1NC(=O)C(Sc1ccccc1)c1ccccc1` (centres undefined): the B-score is -2.05. The entry for `CC(C)(C)n1nnnc1C(c1ccc(Cl)cc1)N1CCSCC1` (centres undefined) is “inactive”; for `O=C(CCC1CCCCC1)Nc1cc(C(F)(F)F)ccc1N1CCOCC1` it is -0.87.

For the molecule `COc1ccc(Cl)cc1NC(=O)CN(C)C(=O)c1cc2ccccc2cc1OC`, the B-score was -1.83. Take `CCc1ccc(-c2cc(C(=O)NCc3ccco3)c3ccccc3n2)s1`: the B-score is -7.07 (active). Then `CCc1ccc2c(c1)C(c1ccc([N+](=O)[O-])cc1)=NNC(c1ccccc1)=N2`, with -0.01; and `O=C(Nc1cccc(Cl)c1N1CCOCC1)c1cccnc1`, with “inactive”.

Turning to `CC(=O)O[C@H]1CC[C@@]2(C)[C@@H](CC[C@@H]3[C@@H]2CC[C@]2(C)[C@@H](C(C)(C)O)C[C@@H]32)C1`, the B-score result was “inactive”. The entry for `CCCCn1c(N)c(N(CC(C)C)C(=O)c2ccc(Br)o2)c(=O)[nH]c1=O` is “inactive”. For the molecule `NC(=O)c1ccsc1NC(=O)COC(=O)Cc1n[nH]c(=O)c2ccccc12`, the B-score was -1.74. For `COc1ccc(N2CC(NS(=O)(=O)c3ccc4ccccc4c3)CC2=O)cc1` (centres undefined), the B-score was -0.16.

Regarding `C=CC(COCc1ccccc1)N(Cc1ccccc1)S(=O)(=O)c1ccccc1Br` (centres undefined), the B-score is -5.61 (active). The entry for `COc1ccc(-c2n[nH]c(C)c2-c2ccccc2OC)c(O)c1` is “inactive”; for `COc1ccc(S(=O)(=O)NCCCc2ccccc2)cc1` it is “inactive”; for `O=C(CN1C(=O)c2ccccc2C1=O)NCc1ccc(C(=O)O)cc1` it is -0.02. Regarding `CC(C)NC(=O)c1ccc(Cl)cc1Cl`, the B-score entry was “inactive”.

With `CCCCn1c(N)c(N(CC(C)C)C(=O)C2CSC3(C)CCC(=O)N23)c(=O)[nH]c1=O` (centres undefined), the B-score was -1.75. Then `CCCn1nc(C(=O)NNC(=O)CSCC(=O)Nc2cc(C)on2)c2ccccc2c1=O`, with -2.13.
